In PubChem BioAssay:
Inconclusive results are not listed. Activity calls are given as the source filed them. Unless noted, the limit is not given here; nearly all actives have AC50 up to about 26 µM.

Key:
[1] = growth inhibition of DIPG glioma cells, dose response, cell-based, SU-DIPG-XVII, MIPE5.0, CellTiter-Glo, qHTS (AID 1347060); settings: SU-DIPG-XVII viability, CellTiter-Glo ATP luminescence;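 also: cells exposed to compound for 48 hours before viability readout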
[2] = growth inhibition of DIPG glioma cells, dose response, cell-based, SU-DIPG-XIII, MIPE5.0, CellTiter-Glo, qHTS (AID 1347064; cut-off not given, nearly all actives have AC50 up to about 23 µM;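 also: cells exposed to compound for 48 hours before the viability read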); settings: SU-DIPG-XIII viability, CellTiter-Glo ATP luminescence
[3] = viability loss in pontine glioma line – cell-based, SU-DIPG-XXV, MIPE5.0, CellTiter-Glo, qHTS, dose response (AID 1347065); settings: CellTiter-Glo ATP luminescence;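 also: cells exposed to compound for 48 hours before ATP readout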
[4] = JHH-DIPG-1 glioma cell viability, MIPE5.0 library, CellTiter-Glo luminescence, qHTS (AID 1347067); settings: JHH-DIPG-1 glioma viability, CellTiter-Glo ATP luminescence;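 also: cells exposed to compound for 48 hours before readout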

Measured: AC50

O=C(Nc1ccc2[nH]nc(-c3ccncc3)c2c1)[C@@H]1CCN(CC(=O)N2CCN(c3ccc(-c4ncccn4)cc3)CC2)C1
active: [1] 1.05 µM | [2] 1.48 µM | [3] 1.05 µM | [4] 0.525 µM
